Out of some 420,000 compounds screened, about 64,000 (15%) were called active. About 27% were inconclusive and are not listed. Calls come from the whole dose curve; as a rule, active = well fitted inhibition curve with a large enough effect; inconclusive = small, poorly fitted or top-dose-only effect; inactive = flat fitted curve, though single readings scatter. These entries were drawn from the full list. A call without a number means that no potency is given here.
Potency is the fitted concentration of half-maximal effect.

A short description of the test: qHTS for Inhibitors of human tyrosyl-DNA phosphodiesterase 1 (TDP1): qHTS in cells in absence of CPT. Note: nearly all actives have a fitted effect of over 55% in size. The conditions noted are these: DT40 Tdp1-/- hTDP1 cells, no CPT, ATP luminescence, 48 h; activity change, negative = growth inhibition: at 46.2 µM (top of the series). In short, it runs like this:
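A cellular qHTS used chicken DT40 cells lacking endogenous Tdp1 but carrying stably transfected human TDP1. Compounds were applied without camptothecin, and cell growth kinetics were judged by ATP-dependent luminescence after ≥48 hr.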
(qHTS replaces the single test concentration by a dilution series.)
With `Cc1nnc(N/N=C/C2CC=CCC2)[nH]c1=O` (stereo not given), the Potency entry was “inactive”.

As for `CC(=O)Nc1cccc(OCC(=O)/C=C2\N(C)c3ccccc3C2(C)C)c1`, the Potency is 7.31 µM (active).

Turning to `COc1ccc(-c2cc(C(=O)Nc3sc4c(c3C(N)=O)CCCC4)no2)cc1`, the Potency entry is “inactive”.

With `Cc1ccc(NC(=O)NC(=O)c2ccccc2)cc1F`, the Potency result is “inactive”.

Regarding `O=C(Nc1cccc(NC(=O)c2ccco2)c1)c1cnccn1`, the Potency result is “inactive”.

As for `COc1cc(COCC(O)CN2CCN(Cc3ccc4c(c3)OCO4)CC2)cc(OC)c1OC` (stereo not given), the Potency result was “inactive”.

As for `CCOc1cc(/C=C(\C#N)C(=O)Nc2ccccc2C)ccc1OCc1cc(=O)n2nc(CC)sc2n1`, the Potency result is “inactive”.

As for `CCOC(=O)c1c(C)c(C(=O)NCCc2ccc(S(N)(=O)=O)cc2)c(C)n1CC`, the Potency result is “inactive”.

As for `CN1CCN(CCNC(=O)Nc2ccccc2[N+](=O)[O-])CC1`, the Potency entry is “inactive”.

Turning to `CCOC(=O)c1[nH]c2c(c1-c1ccccc1)C(=O)CC(c1ccc(Cl)cc1)C2` (stereo not given), the Potency result is “inactive”.

For the compound `Cc1ccc(C(C(=O)NC2CCCC2)N(Cc2ccco2)C(=O)CCC(=O)Nc2ccccn2)cc1` (stereo not given), the Potency is 16.4 µM (active).

`O=C(c1ccccc1-c1ccccc1)N1CCOCC1`: the Potency entry was “inactive”.

Turning to `Cc1csc(OCC(=O)Nc2ccc(C)c(C)c2)n1`, the Potency entry was “inactive”.

For the compound `Cc1ccccc1CN1CCN(C(=O)c2cccc(F)c2)CC1`, the Potency result was “inactive”.

For `CCOC(=O)c1ccc(NC(=O)c2c(NCc3ccccc3)[nH]c(=O)[nH]c2=O)cc1`, the Potency result was “inactive”.

Take `CN1CCN(S(=O)(=O)c2cccc(C(=O)Nc3cccc(S(N)(=O)=O)c3)c2)CC1`: the Potency result is “inactive”.

Regarding `CCOc1ccc2nc(Nc3nc4ccc(NC(C)=O)cc4s3)sc2c1`, the Potency is 10.3 µM (active).

Take `Cc1nn(-c2ccccc2)c(CC(C)(C)C(=O)O)c1C(=O)O`: the Potency result is “inactive”.

As to `COc1cc(C(=O)N2CCOCC2)cc(OC)c1OC`, the Potency result was “inactive”.

Turning to `CC1CCCN(CCOCCOc2ccccc2-c2ccccc2)C1` (stereo not given), the Potency is 23.1 µM (active).

Turning to `COc1cccc(NC(=O)C/C(C)=N/NC(=O)C2CCCCC2)c1`, the Potency result was “inactive”.

For the compound `COc1ccc(-c2csc(C(O)c3cccc(Cl)c3)n2)cn1` (stereo not given), the Potency was 20.6 µM (active).

For `CC1CCCCC1NC(=O)/C(C#N)=C/C=C/c1ccccc1[N+](=O)[O-]` (stereo not given), the Potency was 9.2 µM (active).

In the case of `CCOC(=O)c1ccc(N2C(=O)CC(N(C)Cc3ccccc3)C2=O)cc1` (stereo not given), the Potency result is “inactive”.

As to `O=[N+]([O-])c1ccc2nc(-c3ccccn3)[nH]c2c1`, the Potency was 1.16 µM (active).

In the case of `COc1cc(NC(=O)CCNC(=O)Cn2ccc3ccccc3c2=O)cc(OC)c1OC`, the Potency result was “inactive”.

Consider `CCOC(=O)c1c(NC(=O)CSc2nccc(=O)[nH]2)sc(C)c1C`, for which the Potency result is “inactive”.

On to `COc1ccc(C(C)C)cc1S(=O)(=O)Nc1ncn[nH]1`, for which the Potency entry is “inactive”.

Consider `Cc1cccc(NC(=O)CSCC(=O)Nc2nnc(C3CC3)s2)c1`, for which the Potency result is “inactive”.

As to `Cc1ccc(S(=O)(=O)N(C)C)cc1NC(=O)c1ccccc1Br`, the Potency entry is “inactive”.

Regarding `Cn1c(=O)n(C)c2cc(S(=O)(=O)Nc3ccc(F)cc3)ccc21`, the Potency is 20.6 µM (active).

For the compound `CN(C)C(=O)N1CCNCC1`, the Potency result was “inactive”.

Regarding `Cc1ccc(C)c(NC(=O)COC(=O)Cn2c(C)csc2=O)c1`, the Potency result was “inactive”.

Regarding `COC(=O)C1(S(=O)(=O)C2(C(=O)OC)CCCC2)CCCC1`, the Potency result is “inactive”.

As for `CCN(C(=O)COC(=O)c1ccccc1O)c1cccc2ccccc12`, the Potency entry was “inactive”.
